Experimental data published in PubChem BioAssay (NCI).
Several values for one entry are separate records, joined by “and”; a condition that tells them apart may be missing. Identical values can stand only once. About 83,000 compounds went through this panel and 20% of them were active in at least one assay; those are over-represented in the sample as a whole.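 48-hour exposure, single concentration, 96-well plates; percent growth endpoint where 0 means no net growth. Active: below 10.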 Values without a mark were called inactive. Activity calls are given as the source filed them.

The compounds below were run on HL-60(TB) leukemia (assay: NCI-60 one-dose screen, 48 h (100 = growth as untreated, 0 = no growth, -100 = all killed)). Conditions: 10 µM unless noted.
O=C(NNc1ccccc1)c1ccccc1 was tested, and the growth was 7.78% (active) and -1.5% (active).
With CCN(CC)CCn1nc2c3c(cccc3c1=O)-c1ccccc1-2 the growth was 16.9%.
COc1ccc(CC(C#N)c2ccc(Cl)cc2)cc1 (stereo not given) was tested, and the growth was 84%.
In the case of Cc1nn(-c2ccc(Cl)cc2)c2ncnc(N/N=C/c3ccccc3O)c12, the growth is reported as -4.93% (active) and 1.67% (active).
Compound CCOCC(O)(c1ccc(Cl)cc1)c1ccc(Cl)cc1 has a growth of 106%.
Compound CCCCOc1ccc(/C=N/NC(N)=S)cc1 has a growth of 60.5%.
In the case of CCOC(=O)C1=C(C)NC(C)=C(C(=O)OCC)C1, the growth is reported as 110% and 102%.
C#Cc1ccc(-n2c(/C=C/c3ccc(Cl)c(F)c3)nc3ncccc3c2=O)cc1 was tested, and the growth was -35.9% (active).
COc1ccc(C2=Nc3c/c(=C\c4c(O)[nH]c5ccc(Cl)cc45)ccc3=N2)cc1 was tested, and the growth was 6.79% (active).
Work on CCOC(=O)c1cc(CC)sc1NC(=O)CC(C)=O yielded a growth of 51.4%.
CCN1/C(=C\c2cc[n+](CC)c3ccccc23)C=Cc2ccccc21 was tested, and the growth was 5.97% (active).
In the case of COc1cc(NC(=O)Nc2cnc(Nc3ccc(N4CCOCC4)cc3)nc2Oc2cccc(OC)c2)cc(OC)c1, the growth is reported as 22.8%.
Compound c1ncc2[nH]cnc2n1 has a growth of 54.2%.
In the case of CCOC(=O)c1c(C)c2c(n1C)CSc1cc(C(=O)c3ccccc3)c(=O)[nH]c1-2, the growth is reported as 74.7% [100 µM].
CCOc1ccc(-c2nonc2NC(=O)c2cccc(C)c2)cc1OCC gave a growth of 73%.
CCOC(=O)c1cc(/C(=N\O)c2cc(OC)c(OC)c(OC)c2)n2c(C)cccc12 was tested, and the growth was 3.22% (active).
Work on Fc1ccc(-c2nnc(-c3c(-c4ccc(F)cc4)nc4ncccn34)o2)cc1 yielded a growth of 87.8%.
In the case of NC(CSSCC(N)C(=O)O)C(=O)O (stereo not given), the growth is reported as -12.8% (active).
In the case of CCCCC1CCCCN1C(=O)OCC (stereo not given), the growth is reported as 128%.
In the case of OCCN1CCN(CCO)CC1, the growth is reported as 108% and 102% and 96.2%.
COc1cc2nc(Cl)nc(Nc3ccc(S(=O)(=O)Nc4nccs4)cc3)c2cc1OC gave a growth of 102%.
O=C(NCCc1ccc(O)c(O)c1)C12CC3CC(CC(C3)C1)C2 showed a growth of 57%.
c1ccc(-c2nc(N3CCOCC3)c3c4c(sc3n2)CCCCCC4)nc1 showed a growth of 68.4%.
Nc1nc2c(s1)CCc1cn(S(=O)(=O)c3ccccc3)cc1-2 was tested, and the growth was 70.6% and 76.2%.
In the case of COc1ccc2cc3[n+](cc2c1OC)CCc1cc2c(cc1-3)OCO2, the growth is reported as 75.4% and 70.1%.
